What all share (test): NCI-60 one-dose screen, 48 h (100 = growth as untreated, 0 = no growth, -100 = all killed)
Common to all, as to settings: 10 µM

For assay [1], the system named is NCI-H23 lung.
The test system of assay [2] is NCI-H226 lung.
In assay [3] the test system is NCI-H322M lung.
Assay [4] deals with HOP-62 NSCLC.
Assay [5] concerns NCI-H522 lung.
In assay [6] the test system is A549/ATCC NSCLC.
The subject of assay [7] is 786-0 renal.
In assay [8] the test system is DU-145 prostate.
Assay [9] has as its system K-562 leukemia.
Assay [10] concerns MALME-3M melanoma.
In assay [11] the test system is MDA-MB-231 breast.
The test system of assay [12] is RXF 393 renal.
In assay [13] the test system is SF-268 CNS.
Assay [14] deals with SF-295 CNS.
In assay [15] the test system is SF-539 CNS.
Assay [16] concerns UACC-257 melanoma.
Assay [17] deals with M14 melanoma.
Assay [18] deals with HOP-92 NSCLC.
The subject of assay [19] is NCI-H460 lung.
The test system of assay [20] is COLO 205 colon.

The structures appear in SMILES notation. About 83,000 compounds went through this panel and 20% of them were active in at least one assay; those are over-represented in the sample as a whole.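 Cell lines were cultured in 96-well plates, exposed to a single compound concentration, and assessed for percent growth 48 hours later.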 Values without a mark were called inactive. The source made the active and inactive calls. How the source made its calls: active means growth percent below 10; inactive means the rest.

Regarding `C#Cc1cccc(NC(=O)c2ccc(Cl)cc2Cl)c1`, the growth is 102% in assay [1]; 104% in [2]; 98.3% in assay [3]; 108% in [4]; 74.4% in [5]; 48.7% in assay [6]. Besides, the growth in assay [7] was 99.9%; in assay [8], 112%; in [9], 85.5%; in assay [10], 108%; in assay [11], 118%; in assay [12], 105%. For the same compound, the growth in [13] was 98.9%; in assay [14], 107%; in assay [15], 95.7%; in [16] it was 108%; in assay [17], 98%.

For `N/N=C(/Cc1ccccc1)NNC(N)=S`, the growth in assay [1] is 99%; in assay [2] it was 108%; in assay [3], 82.7%; in assay [18], 119%; in [5], 72.4%; in [6] it was 74.4%. In addition, the growth in assay [7] is 111%; in assay [8] it was 106%; in assay [9], 103%; in assay [10] it was 95.4%; in assay [11], 111%; in [12], 112%. For the same compound, the growth in [13] is 97.4%; in assay [14], 105%; in assay [15], 98.5%; in assay [16] it was 92.3%; in assay [17], 93.5%.

`CC(C)(O)C#CC#CC(C)(C)O`: the growth in [1] was 88.9%; in assay [2], 79.4%; in [3], 102%; in assay [19], 104%; in [5], 82.5%; in assay [6], 91.5%. Besides, the growth is 106% in assay [7]; 113% in [8]; 93.6% in assay [9]; 107% in assay [10]; 105% in [11]; 106% in [13]. The growth in [14] was 95.1%; in assay [15], 93.8%; in assay [16] it was 94.4%; in assay [17] it was 107%.

In the case of `O=C(O)CCCc1ccccc1`, the growth in [1] is 103%; in assay [2] it was 108%; in assay [19] it was 115%; in [18] it was 105%; in [6], 102%; in assay [7], 97.4%. For the same compound, the growth in assay [20] is 110%; in assay [8] it was 119%; in [10], 118%; in assay [11] it was 117%; in assay [12] it was 113%; in [13], 118%. For the same compound, the growth in assay [14] is 110%; in [15], 120%; in [16], 104%; in assay [17], 101%.

In the case of `CCOC(=O)c1cc2cccc(OC)c2oc1=O`, the growth in [1] was 110%; in assay [2] it was 106%; in assay [3] it was 107%; in assay [19] it was 110%; in assay [5], 83.5%; in assay [7], 95.5%. The growth in [20] is 123%; in [8] it was 123%; in assay [9], 99%; in [10], 115%; in assay [11] it was 107%; in assay [12], 122%. In addition, the growth was 111% in [13]; 130% in [14]; 107% in assay [15]; 98.2% in [16]; 99.4% in assay [17].

Consider `O=C1C=CC(=O)N1c1ccc(I)cc1Cl`, for which the growth in assay [1] was 100%; in assay [2], 108%; in assay [4], 90.7%; in [19], 109%; in assay [5], -29.7% (active); in assay [6] it was 46%. The growth is 97% in assay [7]; 113% in assay [20]; 110% in [8]; 114% in [9]; 107% in assay [11]; 110% in assay [12]. Besides, the growth in [13] was 126%; in assay [15], 97.1%; in assay [16], -2.76% (active); in assay [17] it was 95.1%.

In the case of `O=S(=O)(O)c1cc(O)c2c(N=Cc3ccccc3O)c(S(=O)(=O)O)ccc2c1`, the growth in assay [1] was 101%; in [2], 101%; in assay [3], 93.7%; in assay [19], 105%; in assay [5], 91.4%; in [6], 111%. For the same compound, the growth in assay [7] is 99.8%; in assay [20], 119%; in assay [8], 109%; in assay [9], 96.7%; in assay [10] it was 97.9%; in assay [11], 127%. Besides, the growth in [12] was 105%; in [13], 102%; in [14], 81.9%; in [15], 94.3%; in assay [16], 111%; in assay [17], 94.4%.

Turning to `Clc1ccc(-c2nnc(-c3cccc4ccccc34)o2)cc1`, the growth in assay [1] is 83.6%; in [2] it was 87.6%; in [3] it was 112%; in assay [19], 96.4%; in assay [5] it was 83.5%; in [7], 110%. Moreover, the growth in assay [20] was 101%; in assay [8], 114%; in [9], 104%; in [10], 99.8%; in [12], 102%; in [13], 103%. Besides, the growth is 110% in assay [14], 94.8% in assay [15], 78% in assay [16] and 103% in [17].

On to `C[N+](C)=c1ccc2nc3c(cc(Nc4ccccc4)c4ccccc43)oc-2c1`, for which the growth is 31.6% in [1]; 44.4% in [2]; 67.6% in [4]; 65% in assay [19]; 79.5% in assay [18]; 42.3% in [5]. Further, the growth was 64.4% in [6]; 72.8% in assay [7]; 22.6% in assay [20]; 55.4% in [8]; 38.5% in assay [9]; 28.2% in assay [10]. In addition, the growth was 47% in assay [11]; 69.2% in [12]; 80.3% in assay [13]; 59.5% in [14]; 74.3% in assay [15]; 38.6% in assay [16]. Further, in assay [17], the growth was 33.9%.

The values are drawn from PubChem BioAssay (NCI).
